The source of these data is PubChem BioAssay AID1307 (SRMLSC, 2008).

Screen size: about 1,200 compounds; fewer than 10 were called active. Only a sample is shown. Entries with a potency or affinity are not part of this list. A number with no mark means an inactive call.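 How the source made its calls: active means inhibition reaching a set limit at one or more tested concentrations; inactive means inhibition under that limit at every dose.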

The nature of the test: yeast RAM network inhibitors, dose response, S. cerevisiae (AID 1307).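 Further: 0% = DMSO vehicle wells and 100% = 10 µM 1-NA-PP1 control; higher inhibition means more yeast growth since RAM block rescues cells from 5-FOA.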 The note with it: S. cerevisiae RAM network URA3 reporter, 5-FOA growth OD615, active compounds read high, yeast express analog-sensitive mutant Cbk1 kinase; at 100 µM unless noted.
For `Cc1ccc(-n2c(O)c(/C=N/c3ncn[nH]3)c3ccccc3c2=O)cc1`, the max inhibition was 10.6%.

Regarding `COc1ccc(/C=C(\C#N)C(=O)NCCc2ccccc2)cc1OCc1ccccc1`, the max inhibition was 4.42% [at 1.563 µM].

Consider `CCOC(=O)C1=C(c2ccccc2)N=c2s/c(=C\c3cc(OC)c(OC)c(OC)c3)c(=O)n2C1c1cccs1` (stereo not given), for which the max inhibition was 14.2%.

On to `O=C(COC(=O)c1cc(Cl)ccc1[N+](=O)[O-])NCc1ccc(Cl)cc1Cl`, for which the max inhibition was 4.62% [at 1.563 µM].

As to `C=CCSc1nnc(CCCCCN2C(=O)c3cccc4cccc(c34)C2=O)o1`, the max inhibition was 6.81%.

Consider `Cc1ccc(/C=C/c2ccc(=O)n(Cc3ccccc3Cl)n2)cc1`, for which the max inhibition is 3.92% [at 3.125 µM].

Turning to `O=C(/C=C/c1cccc(C(F)(F)F)c1)Nc1cccc(C(F)(F)F)c1`, the max inhibition is 2.77% [at 12.5 µM].

`COc1ccc(C(=O)/C=C/c2ccc(OC)c(COc3ccccc3F)c2)cc1`: the max inhibition is 3.26% [at 12.5 µM].

In the case of `S=C(NCCC(c1ccccc1)c1ccccc1)Nc1ccccc1Cl`, the max inhibition is 2.81%.

For `Cc1ccc(NC(=O)Cc2ccc(Cl)c(Cl)c2)cc1S(=O)(=O)N(C)C`, the max inhibition was 1.65%.

As for `CCN(CC)S(=O)(=O)c1cccc(C(=O)OCC(=O)c2ccc3c(c2)OCCO3)c1`, the max inhibition is 3.81% [at 6.25 µM].

Turning to `CC(C)Cn1c(N)c(-c2nc(C(C)C)c(C(=O)c3ccccc3F)s2)c(=O)n(C)c1=O`, the max inhibition is 7.65%.

Turning to `COc1cccc(CN(Cc2ccccc2F)S(=O)(=O)c2ccc(S(=O)(=O)NCc3ccccc3)cc2)c1`, the max inhibition was 4.33%.

Take `COc1cccc(CN(Cc2ccco2)C(c2ccc(F)cc2)c2nnnn2C(C)(C)C)c1` (stereo not given): the max inhibition is 5.18%.

`O=C(COC(=O)c1ccc(CSc2ccc(Cl)cc2)cc1)Nc1ccccc1`: the max inhibition was 4.59%.

As to `CCOC(=O)c1c(-c2ccc(OC)cc2)csc1NC(=O)CSc1ccccc1`, the max inhibition was 5.06%.

Take `C=C(C)CNC(=S)Nc1nc2c(cc1C(=O)OCC)CCCC2`: the max inhibition is 2.44% [at 25 µM].

For `COC(=O)c1cc(=O)n(CCc2ccccc2)c(=Nc2ccc(F)cc2)s1`, the max inhibition was 4.08% [at 50 µM].

On to `O=C(O)CSc1nc(-c2ccc(Cl)cc2)nc2c1oc1ccccc12`, for which the max inhibition is 6.31% [at 50 µM].

For `COc1ccc(OC)c(NC(=O)C(Sc2ccccc2)c2ccccc2)c1` (stereo not given), the max inhibition is 4.44% [at 50 µM].

As for `O=C(Nc1ccccc1-c1nnc(SCc2ccccc2Cl)o1)c1ccccc1`, the max inhibition was 2.67% [at 50 µM].

For the molecule `Cc1ccccc1N1C(=O)CC1(C#N)c1ccc(OCc2ccccc2)cc1` (stereo not given), the max inhibition was 3.12% [at 50 µM].

As for `O=C(CC12CC3CC(CC(C3)C1)C2)NC(=S)NCc1ccco1`, the max inhibition is 5.22% [at 50 µM].

With `Cc1ccc(Cl)cc1N1CCN(S(=O)(=O)c2ccc3[nH]c(=O)c(=O)[nH]c3c2)CC1`, the max inhibition is 4.39%.

Regarding `O=C(CCCSc1nc2ccccc2[nH]1)Nc1nnc(-c2ccccc2)o1`, the max inhibition was 1.46% [at 1.563 µM].

For `Cc1cc(NC(=O)COC(=O)C(Nc2ccc(C(F)(F)F)cc2Cl)C(C)C)no1` (stereo not given), the max inhibition was 3.28% [at 12.5 µM].

As to `Cc1ccccc1NC(=O)CCCSc1nc2ccccc2s1`, the max inhibition is 1.4% [at 25 µM].

For the molecule `O=C(OC(C(=O)Nc1cccc(C(F)(F)F)c1)c1ccccc1)C1CCCCC1` (stereo not given), the max inhibition was 3.65% [at 50 µM].

With `C=CCOc1c(Br)cc(CNc2ccc(NC(=O)C(C)C)c(OC)c2)cc1OCC`, the max inhibition was 2.15% [at 3.125 µM].

With `COc1ccccc1-n1c(COc2ccccc2-c2ccccc2)nnc1SCC(=O)c1c(N)n(C)c(=O)n(C)c1=O`, the max inhibition is 11.9%.

For the molecule `COc1ccc(Br)cc1C(=O)Nc1ccccc1-c1ccccc1`, the max inhibition was 6.2% [at 50 µM].

For `CCCC[C@@H]1C[C@H]1[C@@H](NC(=O)c1ccccc1)c1ccccc1C(F)(F)F`, the max inhibition is 3.06%.

On to `CCOc1ccccc1NC(=O)C(OC(=O)c1cc(C)oc1C)c1ccccc1` (stereo not given), for which the max inhibition is 4.82%.

In the case of `Cc1ccccc1Oc1ccc(-c2nc(N)nc(N)n2)cc1`, the max inhibition was 3.9%.

Turning to `O=S(=O)(c1ccccc1F)N(Cc1ccco1)Cc1nnc(-c2ccccc2Br)o1`, the max inhibition was 2.49% [at 1.563 µM].

Consider `Cc1ccc(C)c(N2CCN(C(=O)c3ccc(Cn4c(=S)[nH]c5ccc(N6CCOCC6)cc5c4=O)cc3)CC2)c1`, for which the max inhibition was 5.67%.

Take `CCOC(=O)C(C)Sc1nc2c(c(-c3cccs3)c1C#N)CCC2` (stereo not given): the max inhibition is 3.89% [at 50 µM].

For `Cc1ccc(OCc2nnc(SCC(=O)Nc3ccc4c(c3)OCCO4)n2Cc2ccco2)cc1`, the max inhibition was 0.12% [at 0.782 µM].

Consider `COC(=O)c1ccc(CSc2nc(-c3ccco3)cc(C(F)(F)F)n2)o1`, for which the max inhibition was 5.27%.

Take `CCCCOc1nc2ccccc2nc1C(C#N)C(=O)NC1CCCCC1` (stereo not given): the max inhibition is 4.45%.

As for `COc1ccc(-c2ccc(-c3noc(C4CCCCC4)n3)c(OC)n2)cc1`, the max inhibition is 3.89% [at 50 µM].

As for `O=C(CSc1nc2ccccc2s1)CSc1nc2ccccc2s1`, the max inhibition is 5.31%.

Take `O=C(Nc1ccccc1Cl)c1cccc(COc2cc(Cl)ccc2Cl)c1`: the max inhibition was 2.59%.

Turning to `COc1ccc(Cc2nc(-c3ccc(-n4cccc4)cc3)no2)cc1OC`, the max inhibition was 5.67%.

Consider `CCCCOc1cccc(C(=O)NC(=S)Nc2cccc(C(F)(F)F)c2)c1`, for which the max inhibition was 4.25%.
